Records with an inconclusive call do not appear. Entries that show only a call come without a potency. Values without a mark were called inactive. Activity calls are given as the source filed them. Calls follow the shape of the dose curve; as a rule, active = well fitted inhibition curve with a large enough effect; inconclusive = small, poorly fitted or top-dose-only effect; inactive = flat fitted curve, though single readings scatter.
biological target: Calcium and integrin-binding protein 1 (Homo sapiens) (UniProt Q99828); assay: Primary qHTS for Identification of Calcium Integrin Binding Protein 1 (CIB1) Competitor (AID 1508620); conditions: CIB1-GST / FITC-alphaIIb peptide fluorescence polarization; series mostly up to 57.7 µM;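 also: GST tagged CIB1 binding a fluorescein labelled alphaIIb integrin peptide tracer; top concentration of the series differs between compounds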
Summary of the method: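 Fluorescence polarization competition: CIB1-GST (1 uM final) preincubated with compound 15 min at room temperature, then FITC-labeled alphaIIb peptide (100 nM final) added for another 15 min. Polarization read at Ex 480/Em 540.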

Calcium and integrin-binding protein 1 (Homo sapiens), sequence (Q99828 whole entry, looked up): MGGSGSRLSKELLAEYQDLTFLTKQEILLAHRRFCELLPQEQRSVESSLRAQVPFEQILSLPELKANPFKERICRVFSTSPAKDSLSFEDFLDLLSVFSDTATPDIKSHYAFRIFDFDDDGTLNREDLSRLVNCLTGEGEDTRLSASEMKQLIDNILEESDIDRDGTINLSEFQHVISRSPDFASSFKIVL

Which Potency does the source give for `CC(C)c1cc2c(c(O)c1O[C@@H]1O[C@H](CO)[C@@H](O)[C@H](O)[C@H]1O)CC1(O)CCC(O)C(C)(C)C1CC2` (stereo partly drawn) here?
The Potency was “inactive”.

For `COc1cc(/C=C/C(=O)OC2[C@H](O)CC(O)(C(=O)O)C[C@H]2O)ccc1O` (stereo partly drawn), which Potency is on record?
Its Potency is “inactive”.

Which activity change, negative = inhibition does the source give for `C[C@@H]1O[C@@H](O[C@@H]2[C@@H](O)[C@H](O[C@@H]3[C@@H](O)[C@@H](O)[C@H](O[C@H]4[C@H](OC(=O)[C@]56CCC(C)(C)C[C@H]5C5=CCC7[C@@]8(C)C[C@H](O)[C@H](O[C@@H]9O[C@H](C(=O)O)[C@@H](O)[C@H](O)[C@H]9O)[C@@](C)(CO)C8[C@H](O)C[C@@]7(C)[C@]5(C)CC6)OC[C@H](O)[C@@H]4O)O[C@H]3C)OC[C@H]2O)[C@H](O)[C@H](O)[C@H]1O` (stereo partly drawn) here?
The activity change, negative = inhibition was 3.71% [at 12.4 µM].

How did the Potency turn out when `N#CC1C(=O)Nc2scc(-c3ccc(-c4ccccc4O)cc3)c2C1=O` (stereo not drawn) was run?
Its Potency is “inactive”.

For `CCC/C=C/C(=O)O[C@H]1CC(C)(C)CC2[C@]13[C@H](O)O[C@@]21CCC2[C@@]4(C)CC[C@H](O[C@@H]5O[C@H](C(=O)O)[C@@H](O)[C@H](O[C@@H]6O[C@H](CO)[C@H](O)[C@H](O)[C@H]6O[C@@H]6O[C@@H](C)[C@H](O)[C@@H](O)[C@H]6O[C@@H]6OC[C@](O)(CO)[C@H]6O)[C@H]5O[C@@H]5O[C@H](CO)[C@H](O)[C@H](O)[C@H]5O)C(C)(C)C4CC[C@@]2(C)[C@]1(C)C[C@H]3OC(C)=O` (stereo partly drawn), which activity change, negative = inhibition is on record?
Its activity change, negative = inhibition is -7.58% [at 12.4 µM].

With `O=C(OCc1cccc(O)c1O[C@@H]1O[C@H](CO)[C@@H](O)[C@H](O)[C@H]1O)C1(O)C(=O)C2C=CC1C1C=CC(=O)C(O)(C(=O)OCc3cccc(O)c3O[C@@H]3O[C@H](CO)[C@@H](O)[C@H](O)[C@H]3O)C21` (stereo partly drawn) as the molecule, how does the Potency read?
Its Potency is “inactive”.

Which Potency does the source give for `C/C=C/C=C/C(CC(=O)O)Nc1ccc(C=O)cc1` (stereo not drawn) here?
The Potency was “inactive”.

`C=CC(C)(O)CC/C=C(/C)C(=O)OC1C(OC2OCC(OC3OC(CO)C(O)C(O)C3O)C(OC3OCC(O)C(OC4OC(C)C(O)C(O)C4O)C3O)C2O)COC(OC(=O)C23CCC(C)(C)CC2C2=CCC4C5(C)CCC(OC6OC(CO)C(OC7OC(CO)C(O)C(OC8OCC(O)C(O)C8O)C7O)C(O)C6O)C(C)(C)C5CCC4(C)C2(C)CC3O)C1O` (stereo not drawn) was tested. Which activity change, negative = inhibition did it give?
Its activity change, negative = inhibition is -3% [at 12.4 µM].

Which Potency does the source give for `O=S(=O)(Nc1ccc(C(O)(C(F)(F)F)C(F)(F)F)cc1)c1cccs1` here?
Its Potency is “inactive”.

How did the Potency turn out when `CC1[C@@H](O)[C@@H](O)C2[C@]3(C)C(C[C@H]4OC(=O)[C@H](O)[C@]1(O)[C@@]24C)C(C)(O)C[C@H](O)[C@H]3O` (stereo partly drawn) was run?
The Potency was “inactive”.

With `COC(=O)C[C@@H]1C(C(=O)O)=CO[C@@H](O[C@@H]2O[C@H](CO)[C@@H](O)[C@H](O)[C@H]2O)/C1=C\COC(=O)/C=C\c1ccccc1` as the molecule, how does the Potency read?
Its Potency is “inactive”.

For `COc1cc(C2c3cc(O)c(OC)cc3CC(CO)C2CO)ccc1O` (stereo not drawn), which Potency is on record?
Its Potency is “inactive”.

Which Potency does the source give for `Nc1c(Br)cc(Br)cc1CNC1CCC(O)CC1` (stereo not drawn) here?
Its Potency is “inactive”.

With `COC(=O)C1=COC(O[C@@H]2O[C@H](CO)[C@@H](O)[C@H](O)[C@H]2O)/C(=C\COC(=O)c2ccc(OC3OC(CO)C(O)C(O)C3O)c(OC)c2)C1CC(=O)OCCc1ccc(O)cc1` (stereo partly drawn) as the molecule, how does the Potency read?
The Potency was “inactive”.

With `Cc1cc(O)c(C(C)C)cc1O[C@@H]1O[C@H](CO)[C@@H](O)[C@H](O)[C@H]1O` as the molecule, how does the Potency read?
The Potency was “inactive”.

How did the Potency turn out when `CN1C(=O)N[C@@H](Cc2c[nH]c3c(Cl)cccc23)C1=O` was run?
Its Potency is “inactive”.

`C=CC(C)(CC/C=C(\C)CC/C=C(\C)CC(O)/C=C(\C)C(=O)O)O[C@@H]1O[C@H](CO)[C@@H](O)[C@H](O)[C@H]1O[C@@H]1O[C@H](CO)[C@@H](O)[C@H](O)[C@H]1O` (stereo partly drawn) was tested. Which Potency did it give?
Its Potency is “inactive”.

With `CC1CCC2C(C)(C)C(O)CCC2(C)C12Cc1c(O)cc3c(c1O2)CN(C(CCC(N)=O)C(=O)O)C3=O` (stereo not drawn) as the molecule, how does the Potency read?
The Potency was “inactive”.

Which Potency does the source give for `CCC(C)(O)C(O)C(=O)OCc1ccc(O[C@@H]2O[C@H](CO)[C@@H](O)[C@H](O)[C@H]2O)c(OC)c1` (stereo partly drawn) here?
The Potency was “inactive”.

`COC(=O)C1=C[C@@H](O)[C@@H](O)[C@H](O[C@@H]2O[C@H](COC(=O)/C=C/c3ccccc3)[C@@H](O)[C@H](O)[C@H]2O)C1` was tested. Which Potency did it give?
The Potency was “inactive”.

For `C=CC(C)(C)O[C@@H]1O[C@H](CO[C@@H]2OC[C@](O)(CO)[C@H]2O)[C@@H](O)[C@H](O)[C@H]1O`, which Potency is on record?
Its Potency is “inactive”.

For `COC(=O)C1C(CC(C)=O)C=CC(O)C12Oc1cc(C)cc(O)c1C2=O` (stereo not drawn), which Potency is on record?
Its Potency is “inactive”.

How did the Potency turn out when `C[C@]12CC[C@@H]3c4ccc(O[C@@H]5O[C@H](C(=O)O)[C@@H](O)[C@H](O)[C@H]5O)cc4CC[C@H]3[C@@H]1CCC2=O` was run?
Its Potency is “inactive”.

From PubChem BioAssay (NCATS)
